An excerpt weighted towards active compounds, which were near 7.3% of everything screened.
FMDV antiviral: High Throughput Screening for Foot and Mouth Disease Virus Antivirals; FMDV antiviral cell-based qHTS; Potency, µM (series often up to 57.9 µM), for the others: at the highest dose activity change, negative = inhibition, most hits filed as inhibitors; 410,000 tested, 1.2% active; calls by dose curve; tested in HEK293T cells; further: read-out not given here; potency means the concentration at half of the fitted maximal effect; on the % scale 0 is the no-effect control and ±100 the full control effect; nearly all actives have a fitted effect of over 45% in size
HCV inh: qHTS Assay for Inhibitors of Hepatitis C Virus (HCV); Potency, µM (series often up to 41.8 µM), for the others: at the top dose activity change, negative = inhibition, most hits filed as inhibitors; AID 651820, 2012; Huh7.5.1 HCVcc-Cre infection, luciferase reporter, 44 h; 340,000 tested, 3.4% active; further: potency means the concentration at half of the fitted maximal effect; on the % scale 0 is the no-effect control and ±100 the full control effect
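Antiviral activity was scored by luciferase reporter output from cells infected with HCVcc-Cre (~0.5 moi) in presence of compound, 44 h infection period, cells seeded 1,000/well 4 h prior.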
HCMV inh: qHTS Assay for inhibitors of the human cytomegalovirus (HCMV) | AID 1259415, 2018 | HFF cells, HCMV-luciferase reporter, 72 h; active compounds read low | activity change, negative = inhibition, % at 57.5 µM | 410,000 tested, 4.5% active; in the data active means activity change below about -60%; inconclusive means no clear call, values can overlap the other calls; inactive means above about -39%; further: on the % scale 0 is the no-effect control and ±100 the full control effect
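Screen run at 2 compound doses on HFFs infected with reporter HCMV, MOI 1 PFU/cell. Luciferase activity from cell lysates at 72 h post infection gave inhibition relative to buffer-only and Salinomycin wells.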
Vaccinia Venus: qHTS for Stage-Specific Inhibitors of Vaccinia Orthopoxvirus: Venus Reporter Primary qHTS | Vaccinia virus Venus reporter expression, fluorescence | Potency, µM (highest dose often 36.5 µM), without a hit: at the top dose activity change, negative = inhibition, actives largely listed as inhibitors | 330,000 tested, 0.46% active | AID 720580, 2013; calls by dose curve; tested in A549 cells; further: potency means the concentration at half of the fitted maximal effect; on the % scale 0 is the no-effect control and ±100 the full control effect; nearly all actives have a fitted effect of over 30% in size
Vaccinia mCherry: qHTS for Stage-Specific Inhibitors of Vaccinia Orthopoxvirus: mCherry Reporter Primary qHTS; Vaccinia virus mCherry reporter infection, fluorescence; Potency, µM (titrated, usually from 36.5 µM), without a hit: at the highest dose activity change, negative = inhibition, hits mostly inhibitors; 310,000 tested, 0.63% active; AID 720579, 2013; calls by dose curve; tested in A549 cells; further: potency means the concentration at half of the fitted maximal effect; on the % scale 0 is the no-effect control and ±100 the full control effect; nearly all actives have a fitted effect of over 35% in size
HCV confirm: qHTS Assay for Inhibitors of Hepatitis C Virus (HCV): Confirmation Assay for Cherry-picked Compounds; shares compounds with HCV inh; HCVcc-Cre infectious virus cell assay, luciferase, inhibition; Potency, µM (highest dose often 41.8 µM), for the others: at the top dose activity, negative = inhibition, actives largely listed as inhibitors; 640 tested, 78% active; AID 720575, 2013; further: potency means the concentration at half of the fitted maximal effect; nearly all actives have a fitted effect of over 80% in size
HCV host tox: qHTS Assay for Inhibitors of Hepatitis C Virus (HCV): Cytotoxicity Counterscreen for Cherry-picked Compounds; Potency, µM (doses to about 41.8 µM), for the others: at the top dose activity change, negative = cytotoxicity, actives largely listed as inhibitors; HCV host cell line cytotoxicity counterscreen; shares compounds with HCV inh; AID 720576, 2013; 640 tested, 22% active;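 further: potency means the concentration at half of the fitted maximal effect; 44 h compound exposure; on the % scale 0 is the no-effect control and ±100 the full control effect; nearly all actives have a fitted effect of over 55% in size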
An asterisk follows results filed as active; i = inactive; ? = inconclusive; / = no result shown. Unless noted, the call rests on the fitted dose curve; in most records, active means well fitted curve in the direction sought with a large enough effect; inconclusive means small, poorly fitted or top-dose-only effect, or another doubt; inactive means no such curve, though single readings can be large; an effect the other way counts as inactive or inconclusive.

SMILES	FMDV antiviral	HCV inh	HCMV inh	Vaccinia Venus	Vaccinia mCherry	HCV confirm	HCV host tox
Cc1sc(NC(=O)Cc2ccc3c(c2)OCO3)nc1-c1ccc2c(c1)CCN2C(=O)c1ccc(F)cc1	?	1.3µM*	-35	-15%	i	7.9µM*	-21%
COCCCNC(=O)CCCn1c(=O)c2ccccc2n(CC(=O)Nc2ccc(C)cc2Cl)c1=O	15%	/	-19	-3%	-7%	/	/
C[C@@H]1CN([C@@H](C)CO)C(=O)CCCn2cc(nn2)CO[C@H]1CN(C)C(=O)c1ccc(N2CCN(C)CC2)cc1	/	/	-20	/	/	/	/
CCOC(=O)c1cccc(NC(=O)c2cc3sccc3n2C)c1	-17%	3.2µM*	109	/	/	25µM*	-29%
C=C(c1ccccc1Cl)[n+]1ccccc1	-12%	4.5µM*	-60*	?	-26%	7µM*	25µM*
CC#CC[N+](C)(C)CCCCCCCCCCCC	13µM*	5µM*	-101*	/	/	14µM*	-42%
Cc1cc(C)nc(/N=C(\N)Nc2ccc(CC(=O)OC(C)C)cc2)n1	-1%	3.5µM*	-30	?	?	2.8µM*	-93%
O=C(O)c1ccc2c(c1)S(=O)(=O)c1cc(N3CCN(c4cnccn4)CC3)ccc1C2=O	-10%	/	-20	-1%	-18%	/	/
COc1ccc(CCN2C(=O)COc3ccccc3C2C(=O)NCc2ccccc2)cc1OC (configuration not stated)	-4%	/	4	-5%	35%	/	/
COc1cc(C)ccc1N(CCCN1C(=O)c2cccc3cccc(c23)C1=O)C(=O)c1cccs1	?	5.6µM*	?	-21%	-27%	13µM*	36%
COc1ccc(N/C(N)=N/c2nc(C)cc(C)n2)cc1	-19%	/	-33	-27%	-3%	/	/
CC(C)(O)C#Cc1ccc([C@@H]2C[C@H]3CN(c4ccccc4)C(=O)[C@]34CCCN24)s1	-18%	?	-99*	?	?	7µM*	-83%
Cc1ccc(C)c2nc(SCC(=O)N3CCCc4ccccc43)c(C#N)cc12	13%	6.3µM*	12	/	/	7µM*	15%
COc1ccc(N(CC(=O)NCc2ccccc2C)S(=O)(=O)c2ccc(C)cc2)cc1OC	11%	-8%	-19	-1%	i	/	/
Cc1ccc(C)c(NC(=S)NC(NC(=O)Cc2cccc3ccccc23)C(Cl)(Cl)Cl)c1 (configuration not stated)	-22%	2.2µM*	-98*	?	?	11µM*	31µM*
Cc1cc(C)cc(N(C)S(=O)(=O)c2nnc(NC(=O)C(C)C)s2)c1	-9%	24%	?	-23%	-11%	/	/
COc1cc2c(=O)n(CCC(=O)NCC3CCCO3)c(=O)n(CC(=O)c3ccc(Cl)cc3)c2cc1OC (configuration not stated)	-11%	2µM*	-23	/	/	7.9µM*	26%
COc1ccc(NC(=O)C2=C(C)Nc3ncnn3C2c2sccc2C)cc1 (configuration not stated)	12%	/	-5	-13%	-2%	/	/
CCN(Cc1ccccc1)C(=O)c1cc2c(=O)oc3ccc(C)cc3c2s1	-19%	?	-13	-8%	3%	/	/
Cc1ccc(N=Nc2cc(C)ccc2N)cc1	-58%	3.2µM*	0	-9%	i	3.1µM*	?
C#CCN1C=CC(=O)[C@@H](OC(=O)Nc2ccc(Cl)cc2)[C@H]1c1ccccc1Br	-17%	8.9µM*	25	-6%	-6%	?	1%
COc1ccc2nc(C)c3cc(C)oc3c2c1	-24%	8.9µM*	7	-7%	-13%	22µM*	32%
COc1ccc2oc(=O)c(-c3nnc(NCc4ccco4)s3)cc2c1	4%	4.5µM*	43	-20%	?	-20%	?
O=c1[nH]c(=O)n([C@H]2C[C@H](O)[C@@H](CO)O2)cc1C(F)(F)F	-21%	?	-1	?	?	/	/

Screening results from PubChem BioAssay.
